Laboratory results: PubChem BioAssay AID2284195 (EPA ToxCast)
Active and inactive are the calls of the source. The calls were made as follows: active = hit-call score of the fitted dose curve at least 0.9, where 1 is the maximum; inactive = score below 0.9.

These compounds were tested against Retinoic acid receptor alpha (Homo sapiens) (UniProt P10276) (assay: ERF_TW_NR_hRARa: Eurofins (ERF) Nuclear Receptor (NR) Radioligand Binding LeadHunter Assay for human Retinoic Acid Receptor alpha (RARa) Agonism).
Retinoic acid receptor alpha (Homo sapiens), sequence (P10276 whole entry, looked up): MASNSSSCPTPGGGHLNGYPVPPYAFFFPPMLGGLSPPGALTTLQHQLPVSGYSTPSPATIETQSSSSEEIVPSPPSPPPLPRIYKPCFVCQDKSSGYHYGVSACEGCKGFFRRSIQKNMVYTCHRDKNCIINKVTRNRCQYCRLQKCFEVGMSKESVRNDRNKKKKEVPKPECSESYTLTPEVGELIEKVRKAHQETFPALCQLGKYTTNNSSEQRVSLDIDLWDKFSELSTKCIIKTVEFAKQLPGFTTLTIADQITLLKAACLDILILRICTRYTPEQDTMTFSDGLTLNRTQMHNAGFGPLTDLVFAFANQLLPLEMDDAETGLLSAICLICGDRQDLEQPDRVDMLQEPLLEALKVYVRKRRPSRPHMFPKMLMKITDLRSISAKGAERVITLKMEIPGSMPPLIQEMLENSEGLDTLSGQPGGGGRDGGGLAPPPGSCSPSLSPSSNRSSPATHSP
Experimental: ERF_TW_NR_hRARa is a biochemical, single-readout assay that uses extracted gene-proteins in a cell-free assay. Measurements were taken 2 hour after chemical dosing in a 96-well plate. See RARalpha Human retinoic acid NHR Binding (Agonist Radioligand) Assay, Panlabs.ERF_TW_NR_hRARa is an assay component calculated from the ERF_TW_NR_hRARa assay. It is designed to measure radioligand binding using a type of binding reporter as detected by scintillation counting with radiometry technology.Data from the assay component ERF_TW_NR_hRARa was analyzed at the assay endpoint, ERF_TW_NR_hRARa, in the positive analysis fitting direction relative to DMSO as the negative control and baseline of activity. Using a type of binding reporter, gain-of-signal activity can be used to understand changes in radioligand binding as they relate to gene RARA. To generalize the intended target to other relatable targets, this assay endpoint is annotated to the nuclear receptor intended target family, where the subfamily is retinoic acid receptor.
Human recombinant RARalpha-LBD expressed in insect cells are used in modified Tris-HCl buffer pH 7.4. A 0.025 ug aliquot is incubated with 3 nM [3H]9-cis-Retinoic acid and 1 ug Anti-GST antibody for 2 hours at 4C. Non-specific binding is estimated in the presence of 1 uM 9-cis-retinoic acid. Receptors are counted to determine [3H]9-cis-Retinoic acid specifically bound. […]
O=C(/C=C/c1ccc(O)cc1)CC(=O)/C=C/c1ccc(O)cc1 was tested, and the AC50 was 2240 nM (active).
